Laboratory results: the supplement of paper PMC10849652
Targets with a hit are over-represented here; the source holds about 7,900 in all. About 0.6% of all pairs of compound and target were hits.

Tests used:
Test in all cases: log2 fold change, soluble protein after heating vs DMSO (PISA); higher = thermal stabilisation; K562 cells, 10 uM, 30 min; active = over 0.2 and 3.5 SD of the protein, either way, in both replicates (recomputed)
[1] = compound: C1=CC=C(C=C1)[C@H](COC2=CC3=C(C=C2)NC(=O)N3)NC(=O)C4=CC=CN(C4=O)CC5=CC(=C(C=C5)F)F
How it was run: (§1)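 Thermal stability values are relative to control samples and come from duplicates. They are expressed as log2 fold changes. For measurement, K562 cells (2×10^6 cells/mL) received 10 μM compound for 30 min, and aliquots were heated for 3 min over 48°C-58°C, pooled, and extracted at 4°C in PBS with 0.5% NP-40. Soluble protein, the supernatant after 21,000xg for 90 min, was quantified by TMTpro 16plex LC-MS/MS with equalised channel sums.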

[2] = compound: CC1=C2C(=CC=C1)N=C(N(C2=O)C3=CC=CC=C3C)CN4C=NC5=C(N=CN=C54)N
How it was run: as §1

[3] = compound: Cc1sc2c(c1C)C(c1ccc(Cl)cc1)=N[C@@H](CC(=O)OC(C)(C)C)c1nnc(C)n1-2
How it was run: as §1

[4] = compound: CC1=C(SC2=C1C(=N[C@H](C3=NN=C(N32)C)CC(=O)N)C4=CC=C(C=C4)Cl)C
How it was run: as §1

[5] = compound: c1ccc([C@@H]2C[C@H]2NC2CCNCC2)cc1
How it was run: as §1

Target: ACTBL2 (UniProt Q562R1)
UniProt Q562R1, sequence (Q562R1 whole entry, looked up): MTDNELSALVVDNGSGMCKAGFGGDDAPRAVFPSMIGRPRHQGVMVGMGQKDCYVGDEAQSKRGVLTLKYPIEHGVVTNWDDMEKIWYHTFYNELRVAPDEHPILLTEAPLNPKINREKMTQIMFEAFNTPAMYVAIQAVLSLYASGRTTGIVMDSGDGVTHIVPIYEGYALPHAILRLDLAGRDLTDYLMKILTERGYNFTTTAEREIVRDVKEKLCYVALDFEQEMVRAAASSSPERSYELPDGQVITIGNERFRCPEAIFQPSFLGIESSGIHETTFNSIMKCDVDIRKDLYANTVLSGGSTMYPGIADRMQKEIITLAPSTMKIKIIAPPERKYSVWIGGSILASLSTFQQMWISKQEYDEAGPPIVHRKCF
- log2 fold change [1]: -0.444 (inactive)
- log2 fold change [2]: -0.201 (inactive)

Target: BRAF, A0A2R8Y8E0
- log2 fold change [3]: 0.162 (inactive)

Target: AKNA (UniProt Q7Z591)
- log2 fold change [4]: 0.071 (inactive)
- log2 fold change [5]: 0.206 (inactive)

Target: AIF1 (UniProt P55008)
UniProt P55008, sequence (P55008 whole entry, looked up): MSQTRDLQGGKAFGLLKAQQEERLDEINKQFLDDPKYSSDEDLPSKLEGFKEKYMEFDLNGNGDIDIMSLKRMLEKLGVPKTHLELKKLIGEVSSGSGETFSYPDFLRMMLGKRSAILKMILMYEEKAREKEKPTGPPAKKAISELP
- log2 fold change [1]: -0.114 (inactive)
- log2 fold change [2]: 0.04 (inactive)

Target: ALDH2 isoform 2 (UniProt P05091)
UniProt P05091, sequence (P05091 whole entry, looked up): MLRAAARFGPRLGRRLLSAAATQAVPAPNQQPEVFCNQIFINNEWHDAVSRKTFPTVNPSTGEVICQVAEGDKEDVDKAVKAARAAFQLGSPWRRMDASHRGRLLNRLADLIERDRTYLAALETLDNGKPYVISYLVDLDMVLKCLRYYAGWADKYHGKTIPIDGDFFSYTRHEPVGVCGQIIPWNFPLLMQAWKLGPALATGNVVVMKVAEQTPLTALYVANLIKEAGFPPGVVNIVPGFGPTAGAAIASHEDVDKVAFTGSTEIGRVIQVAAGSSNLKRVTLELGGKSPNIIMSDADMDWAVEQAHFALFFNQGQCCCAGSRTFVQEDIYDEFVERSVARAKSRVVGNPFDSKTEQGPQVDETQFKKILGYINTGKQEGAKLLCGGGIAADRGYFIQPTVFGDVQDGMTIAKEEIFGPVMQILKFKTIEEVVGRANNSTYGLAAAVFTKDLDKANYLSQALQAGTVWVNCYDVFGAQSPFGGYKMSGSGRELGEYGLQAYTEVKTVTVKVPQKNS
- log2 fold change [1]: -0.092 (inactive)
- log2 fold change [2]: 0.379 (inactive)
- log2 fold change [3]: 0.074 (inactive)

Target: AZI2 (UniProt Q9H6S1)
UniProt Q9H6S1, sequence (Q9H6S1 whole entry, looked up): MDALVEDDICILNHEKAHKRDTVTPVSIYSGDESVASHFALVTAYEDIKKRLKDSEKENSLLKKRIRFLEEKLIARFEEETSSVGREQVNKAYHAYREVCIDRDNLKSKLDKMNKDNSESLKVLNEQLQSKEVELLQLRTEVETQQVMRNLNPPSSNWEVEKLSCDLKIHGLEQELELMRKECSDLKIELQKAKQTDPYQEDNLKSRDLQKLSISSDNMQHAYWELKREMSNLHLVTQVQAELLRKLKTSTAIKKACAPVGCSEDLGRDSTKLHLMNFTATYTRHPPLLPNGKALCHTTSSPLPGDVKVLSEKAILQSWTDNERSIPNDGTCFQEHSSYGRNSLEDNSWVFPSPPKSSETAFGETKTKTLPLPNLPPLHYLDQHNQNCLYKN
- log2 fold change [1]: 0.034 (inactive)
- log2 fold change [2]: -0.047 (inactive)
- log2 fold change [3]: 0.136 (inactive)

Target: AMD1 (UniProt P17707)
UniProt P17707, sequence (P17707 whole entry, looked up): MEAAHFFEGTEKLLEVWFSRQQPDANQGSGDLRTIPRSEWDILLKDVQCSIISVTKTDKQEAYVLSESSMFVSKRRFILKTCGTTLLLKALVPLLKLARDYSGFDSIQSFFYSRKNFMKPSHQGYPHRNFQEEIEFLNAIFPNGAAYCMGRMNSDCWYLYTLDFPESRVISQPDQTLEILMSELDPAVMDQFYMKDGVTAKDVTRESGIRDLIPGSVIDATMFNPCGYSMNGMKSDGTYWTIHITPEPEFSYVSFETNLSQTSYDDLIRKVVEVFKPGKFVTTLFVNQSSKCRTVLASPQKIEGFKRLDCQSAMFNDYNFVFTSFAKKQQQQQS
- log2 fold change [1]: -0.021 (inactive)
- log2 fold change [2]: 0.168 (inactive)
- log2 fold change [3]: -0.164 (inactive)

Target: AUNIP isoform 2 (UniProt Q9H7T9)
UniProt Q9H7T9, sequence (Q9H7T9 whole entry, looked up): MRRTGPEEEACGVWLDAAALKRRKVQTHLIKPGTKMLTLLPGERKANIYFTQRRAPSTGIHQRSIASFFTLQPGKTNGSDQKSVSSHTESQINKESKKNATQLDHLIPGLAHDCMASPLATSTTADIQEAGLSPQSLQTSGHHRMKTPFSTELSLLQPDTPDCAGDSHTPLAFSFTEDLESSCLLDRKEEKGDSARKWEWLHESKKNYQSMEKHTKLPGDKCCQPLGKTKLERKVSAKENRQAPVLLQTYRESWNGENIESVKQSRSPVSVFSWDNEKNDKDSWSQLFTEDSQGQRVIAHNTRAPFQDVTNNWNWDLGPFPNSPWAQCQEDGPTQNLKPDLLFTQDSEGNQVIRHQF
- log2 fold change [4]: 0.031 (inactive)
- log2 fold change [2]: 0.086 (inactive)
- log2 fold change [3]: -0.001 (inactive)
- log2 fold change [5]: -0.014 (inactive)

Target: AGAP3 isoform 4 (UniProt Q96P47)
UniProt Q96P47, sequence (Q96P47 whole entry, looked up): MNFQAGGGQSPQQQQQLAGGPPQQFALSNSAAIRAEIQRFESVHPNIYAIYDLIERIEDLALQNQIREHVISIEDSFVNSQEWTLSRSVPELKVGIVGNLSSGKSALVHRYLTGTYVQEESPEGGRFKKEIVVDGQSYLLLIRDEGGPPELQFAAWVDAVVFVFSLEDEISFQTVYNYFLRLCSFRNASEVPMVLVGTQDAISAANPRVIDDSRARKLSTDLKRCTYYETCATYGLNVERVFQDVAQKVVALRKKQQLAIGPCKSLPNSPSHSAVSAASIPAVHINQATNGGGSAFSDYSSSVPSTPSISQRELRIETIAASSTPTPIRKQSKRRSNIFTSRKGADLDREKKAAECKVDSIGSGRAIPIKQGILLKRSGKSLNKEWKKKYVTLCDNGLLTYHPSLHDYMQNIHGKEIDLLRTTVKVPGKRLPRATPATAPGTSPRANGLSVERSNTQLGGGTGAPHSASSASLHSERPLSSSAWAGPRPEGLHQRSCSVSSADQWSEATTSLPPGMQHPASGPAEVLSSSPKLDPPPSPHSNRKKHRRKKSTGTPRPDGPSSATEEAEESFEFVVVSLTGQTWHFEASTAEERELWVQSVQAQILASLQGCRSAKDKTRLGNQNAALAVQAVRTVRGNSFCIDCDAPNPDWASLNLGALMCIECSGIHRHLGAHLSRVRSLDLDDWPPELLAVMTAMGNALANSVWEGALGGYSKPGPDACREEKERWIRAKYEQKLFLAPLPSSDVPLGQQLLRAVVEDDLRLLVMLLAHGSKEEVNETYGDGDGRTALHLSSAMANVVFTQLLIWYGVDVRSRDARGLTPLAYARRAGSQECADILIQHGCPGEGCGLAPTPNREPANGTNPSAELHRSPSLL
- log2 fold change [1]: -0.08 (inactive)
- log2 fold change [4]: -0.023 (inactive)
- log2 fold change [3]: -0.006 (inactive)
- log2 fold change [5]: 0.05 (inactive)

Target: ADPRH (UniProt P54922)
UniProt P54922, sequence (P54922 whole entry, looked up): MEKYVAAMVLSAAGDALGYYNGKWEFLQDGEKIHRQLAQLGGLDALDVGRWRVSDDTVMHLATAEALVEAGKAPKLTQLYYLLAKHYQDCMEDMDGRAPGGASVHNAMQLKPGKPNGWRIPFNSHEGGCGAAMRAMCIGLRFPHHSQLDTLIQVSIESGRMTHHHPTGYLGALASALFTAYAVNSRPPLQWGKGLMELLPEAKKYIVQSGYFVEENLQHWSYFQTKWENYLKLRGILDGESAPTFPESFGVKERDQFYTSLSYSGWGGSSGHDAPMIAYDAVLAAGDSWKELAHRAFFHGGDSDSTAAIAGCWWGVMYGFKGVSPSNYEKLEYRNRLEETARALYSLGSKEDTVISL
- log2 fold change [1]: -0.035 (inactive)
- log2 fold change [2]: 0.344 (inactive)
- log2 fold change [3]: -0.121 (inactive)

Target: BAD (UniProt Q92934)
UniProt Q92934, sequence (Q92934 whole entry, looked up): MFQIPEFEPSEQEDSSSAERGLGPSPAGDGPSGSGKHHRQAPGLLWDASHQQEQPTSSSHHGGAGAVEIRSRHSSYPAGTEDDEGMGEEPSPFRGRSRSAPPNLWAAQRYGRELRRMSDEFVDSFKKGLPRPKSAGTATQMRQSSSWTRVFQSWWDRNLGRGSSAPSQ
- log2 fold change [1]: -0.001 (inactive)
- log2 fold change [4]: -0.042 (inactive)
- log2 fold change [2]: -0.086 (inactive)
- log2 fold change [5]: 0.032 (inactive)

Target: ACTR3B (UniProt Q9P1U1)
- log2 fold change [2]: -0.002 (inactive)
- log2 fold change [3]: 0.173 (inactive)

Target: ADD3 isoform 2 (UniProt Q9UEY8)
UniProt Q9UEY8, sequence (Q9UEY8 whole entry, looked up): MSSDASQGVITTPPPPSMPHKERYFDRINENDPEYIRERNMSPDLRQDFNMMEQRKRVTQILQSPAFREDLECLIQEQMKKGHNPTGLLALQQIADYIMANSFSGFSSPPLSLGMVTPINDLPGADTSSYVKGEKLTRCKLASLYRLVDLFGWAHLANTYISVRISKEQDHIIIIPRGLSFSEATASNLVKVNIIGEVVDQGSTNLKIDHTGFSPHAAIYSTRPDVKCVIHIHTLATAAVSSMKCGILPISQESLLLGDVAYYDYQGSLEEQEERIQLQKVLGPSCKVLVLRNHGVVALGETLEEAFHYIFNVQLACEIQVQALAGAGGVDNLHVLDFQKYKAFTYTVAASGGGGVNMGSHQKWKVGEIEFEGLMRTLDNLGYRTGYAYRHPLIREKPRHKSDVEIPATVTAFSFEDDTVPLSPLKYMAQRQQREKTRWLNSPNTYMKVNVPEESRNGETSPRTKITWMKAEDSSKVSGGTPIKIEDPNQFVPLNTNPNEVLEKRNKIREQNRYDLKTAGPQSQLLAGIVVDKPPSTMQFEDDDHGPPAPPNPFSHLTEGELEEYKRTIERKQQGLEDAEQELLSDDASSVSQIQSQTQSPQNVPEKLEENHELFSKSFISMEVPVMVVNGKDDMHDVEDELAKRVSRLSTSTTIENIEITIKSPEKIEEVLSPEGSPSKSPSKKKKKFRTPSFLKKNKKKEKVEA
- log2 fold change [4]: -0.075 (inactive)
- log2 fold change [2]: -0.038 (inactive)
- log2 fold change [3]: 0.007 (inactive)
- log2 fold change [5]: 0 (inactive)

Target: BDH2 (UniProt Q9BUT1)
UniProt Q9BUT1, sequence (Q9BUT1 whole entry, looked up): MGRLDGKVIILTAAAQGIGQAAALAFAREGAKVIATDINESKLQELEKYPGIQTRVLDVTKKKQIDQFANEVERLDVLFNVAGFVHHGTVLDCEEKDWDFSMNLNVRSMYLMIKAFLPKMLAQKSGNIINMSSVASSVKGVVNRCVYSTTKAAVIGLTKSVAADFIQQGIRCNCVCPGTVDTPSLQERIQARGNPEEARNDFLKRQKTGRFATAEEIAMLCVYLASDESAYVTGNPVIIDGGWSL
- log2 fold change [1]: -0.033 (inactive)
- log2 fold change [4]: 0.087 (inactive)
- log2 fold change [2]: -0.213 (inactive)
- log2 fold change [5]: 0.12 (inactive)
